Laboratory results reported in the supplement of paper PMC4894684.
Where a name gives a salt, the structure may show the parent alone. ± gives the standard deviation of the averaged measurements.

tested on: Toxoplasma gondii RH (in HFF); experiment: parasite growth relative to the screen mean (all compounds = 100%); higher = less inhibition of parasite growth; conditions: 5 µM; 72 h; oxygen 21 %
Method in brief: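 Growth values are relative to the mean of the whole screen and averaged over duplicate screens, with all compounds together set to 100%. Parasites (RH β-Gal–GFP Toxoplasma, MOI 1:5) were added within 2 h of pinning compounds at 5 µM final onto confluent human foreskin fibroblasts and grown 72 h at 21% O2. Parasite number came from CPRG β-Gal readings against in-plate standard curves.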

First: COc1cc(N)c(Cl)cc1C(=O)CCC1CCN(CCNS(C)(=O)=O)CC1
Second: COc1cc2ncnc(Nc3ccc(F)c(Cl)c3)c2cc1OCCCN1CCOCC1 [Iressa]
The parasite growth of the first is lower: 74.1 ± 2.4% for the first, 99 ± 20% for the second.

Going from `CCCCC#Cc1nc(NC)c2ncn([C@@H]3O[C@H](CO)[C@@H](O)[C@H]3O)c2n1` to `CCCCNc1c(C(=O)OCC)c(C)nc2c1cnn2CC` [Tracazolate hydrochloride], the parasite growth falls from 143 ± 8.2% to 109 ± 5.9%.

First: CC(C)C(=O)c1c(C(C)C)nn2ccccc12 [Ibudilast]
Second: CC(C)NCCN(C(C)C)S(=O)(=O)c1ccc(Cl)cc1Cl
The parasite growth of the first is lower: 75.7 ± 12% for the first, 142 ± 34% for the second.

`Cc1ccc(S(=O)(=O)/C=C/C#N)cc1` and `NS(=O)(=O)Cc1noc2ccccc12` [Zonisamide] are within error of each other in parasite growth: 135 ± 27% for the first, 131 ± 2.2% for the second.

`C[C@@H](N)[C@H]1CC[C@H](C(=O)Nc2ccncc2)CC1` and `N=C(N)c1ccc(N2CCN(C3CCN(CC(=O)O)CC3)CC2)cc1` are within error of each other in parasite growth: 92.3 ± 21% for the first, 128 ± 33% for the second.

`O=c1oc(-c2ccc(C(F)(F)F)cc2)nn1Cc1cc(Cl)ccc1O` and `CCc1cc2c(c(CC)n1)CCC(=O)N2Cc1ccc(-c2ccccc2-c2nn[nH]n2)cc1` [ZD 7155 hydrochloride] are within error of each other in parasite growth: 146 ± 11% for the first, 91.1 ± 57% for the second.

Going from `N=C(N)SCCc1ccc(OCc2ccc([N+](=O)[O-])cc2)cc1` [KB-R7943 mesylate] to `CCO/C(O)=C1\C(C)=NC(c2ccccc2)=C(C(=O)OCc2ccc([N+](=O)[O-])cc2)C1C#Cc1ccccc1` (centres undefined), the parasite growth rises from < 0% to 67.4 ± 16%.

Going from `COC(=O)C[C@](O)(CCCC(C)(C)O)C(=O)O[C@@H]1C(OC)=C[C@]23CCCN2CCc2cc4c(cc2[C@H]13)OCO4` [Homoharringtonine] to `COc1ccc(CCN(C)CCCN2CCc3cc(OC)c(OC)cc3CC2=O)cc1OC` [Zatebradine hydrochloride], the parasite growth rises from < 0% to 103 ± 1.8%.

Compared with `CC(C)NCC(O)COc1ccc(CC(N)=O)cc1` (racemic) [(RS)-Atenolol], `CN(CCc1ccc(Cl)c(Cl)c1)CC(O)COc1ccc(NS(C)(=O)=O)cc1` (centres undefined) is lower in parasite growth: 103 ± 7.6% for the first, 58.1 ± 4.3% for the second.

Compared with `Oc1cc2c(cc1O)CN(C(=S)NCCc1ccc(Cl)cc1)CCC2` [Capsazepine], `C[C@@H](CN1CCC(n2c(=O)[nH]c3cc(Cl)ccc32)CC1)NC(=O)c1ccc2ccccc2c1` is lower in parasite growth: 150 ± 30% for the first, 5.93 ± 2.3% for the second.

Compared with `C=C1C(=O)O[C@H]2[C@H]1CC/C(C)=C/CC[C@@]1(C)O[C@@H]21` [Parthenolide], `O=C1CC2(CCCC2)CC(=O)N1CCCCNCC1COc2ccccc2O1` (centres undefined) is higher in parasite growth: 87.7 ± 4.2% for the first, 156 ± 5.8% for the second.

`CC(C1=C(CCN(C)C)Cc2ccccc21)c1ccccn1` (stereo in doubt) [(S)-(+)-Dimethindene maleate] and `CC(C)CC(NC(=O)OCC1c2ccccc2-c2ccccc21)C(=O)O` (centres undefined) are within error of each other in parasite growth: 83.1 ± 56% for the first, 59.8 ± 23% for the second.

First: C1CCC2(CC1)CCNCC2 [4,4-Pentamethylenepiperidine hydrochloride]
Second: O=C(c1ccc(F)cc1)C1CCN(CCn2c(=O)[nH]c3ccccc3c2=O)CC1 [Ketanserin tartrate]
The parasite growth of the first is lower: 107 ± 22% for the first, 183 ± 33% for the second.

First: c1cnc(N2CCN(Cc3ccc4c(c3)OCO4)CC2)nc1 [Piribedil]
Second: CC(=O)N1CCN(c2ccc(OCC3COC(Cn4ccnc4)(c4ccc(Cl)cc4Cl)O3)cc2)CC1 (centres undefined) [Ketoconazole]
The parasite growth of the first is lower: 70.3 ± 8.6% for the first, 186 ± 29% for the second.

`Cc1ccc2c(c1)C(=O)C1(O)CCN(c3ccccc3)C1=N2` (racemic) [(±)-Blebbistatin] and `CC(=Cc1ccc(C(=O)O)cc1)c1ccc2c(c1)C(C)(C)CCC2(C)C` are within error of each other in parasite growth: 161 ± 15% for the first, 120 ± 27% for the second.

First: c1ccc(COCCCc2c[nH]cn2)cc1 [Proxyfan Oxalate]
Second: OC(c1ccccc1)C1CCN(CCc2ccccc2)CC1 (centres undefined)
The parasite growth of the first is higher: 112 ± 18% for the first, 70.7 ± 12% for the second.

Going from `CCCCOc1cc(CC2CNC(=O)N2)ccc1OC` (centres undefined) to `COC(=O)c1sccc1S(=O)(=O)Nc1ccc(Nc2ccccc2)cc1OC`, the parasite growth falls from 156 ± 27% to 64 ± 25%.

`C[C@](N)(Cc1ccc(O)c(O)c1)C(=O)O` [L-(-)- α-Methyldopa] and `N#C/C(=C(/N)Sc1ccc(N)cc1)c1ccccc1C(F)(F)F` are within error of each other in parasite growth: 146 ± 39% for the first, 113 ± 29% for the second.

Compared with `NS(=O)(=O)c1cc2c(cc1Cl)NC(C1CC3C=CC1C3)NS2(=O)=O` (centres undefined) [Cyclothiazide], `C=CCNC(=O)c1cc([N+](=O)[O-])cc2c(=O)[nH]c(Nc3ccc(Cl)c(Cl)c3)nc12` is lower in parasite growth: 118 ± 1.8% for the first, 89.6 ± 4.6% for the second.

With `Brc1c(NC2=NCCN2)ccc2nccnc12` [UK 14,304 tartrate] the parasite growth was 101 ± 27%.
